For 33 compounds, Potency and outcome results are on record in PubChem BioAssay (NCATS).

Results filed as inconclusive are left out. Activity calls are given as the source filed them. Unless noted, the call rests on the fitted dose curve; in most records, active means well fitted curve in the direction sought with a large enough effect; inconclusive means small, poorly fitted or top-dose-only effect, or another doubt; inactive means no such curve, though single readings can be large; an effect the other way counts as inactive or inconclusive. Peptide text beside a SMILES is read from it.

Experiment [1] is described as follows: qHTS for differential inhibitors of proliferation of Plasmodium falciparum line 3D7 (AID 1876; further: potency means the concentration at half of the fitted maximal effect). (In general: Quantitative high-throughput screening tests each substance at several concentrations.)
A short description of experiment [2]: qHTS for differential inhibitors of proliferation of Plasmodium falciparum line D10 (AID 1877).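 Further: parasites grown with compound for 72 h before DNA staining.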
Experiment [3] can be described thus: qHTS for differential inhibitors of proliferation of Plasmodium falciparum line Dd2 (AID 1882). Further: series mostly up to about 29 µM; nearly all actives have a fitted effect of over 65% in size. The note with it: Potency: Plasmodium falciparum Dd2 proliferation inhibition. The essentials:
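Dd2-infected erythrocytes (0.3% parasitemia, 2.5% hematocrit final) incubated with compound 72 h at 37 C, 5% CO2; lysed with saponin/Triton buffer containing SYBR Green I, incubated overnight in the dark, then read by fluorescence (485/535 nm). Normalized to 0.29 uM artemisinin and DMSO.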

Experiment [4] in a line: qHTS for differential inhibitors of proliferation of Plasmodium falciparum line W2 (AID 1883).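 Further: parasites grown with compound for 72 h before lysis and staining.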 Further: potency means the concentration at half of the fitted maximal effect. The note with it: Potency: Plasmodium falciparum W2 proliferation inhibition.
Experiment [5] is described as follows: qHTS for differential inhibitors of proliferation of Plasmodium falciparum line HB3 (AID 1886).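 Further: parasites grown with compound for 72 h before SYBR Green readout.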 Further: potency means the concentration at half of the fitted maximal effect. The note with it: Potency: Plasmodium falciparum HB3 proliferation inhibition.
Experiment [6] concerns the target Ferritin light chain (Equus caballus) (UniProt P02791). As to the kind of experiment: qHTS Validation Assay for Identification of Novel General Anesthetics (AID 2323). Further: series mostly up to about 77 µM. The method in brief:
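Apoferritin from horse spleen (10 uM) was mixed with 1-aminoanthracene at 50% saturation in PBS, then compounds were added. After 10 min at room temperature, fluorescence was read (ex 380 nm, em 535 nm) and normalized to free-probe and complex controls.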

Experiment [7] concerns the target ATP-dependent DNA helicase Q1 (Homo sapiens) (UniProt P46063). As to the kind of experiment: qHTS Validation Assay for Inhibitors of RecQ-Like Dna Helicase 1 (RECQ1) (AID 2353). The essentials: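 50 nM RECQ1T1 preincubated 15 min with compound in Tris pH 8.0 buffer with MgCl2, DTT, Tween-20 and 2.5 ug/ml poly(dI-dC); started with 200 nM TAMRA/BHQ-2 forked duplex and 2 mM ATP. Unwinding read as fluorescence (525/598 nm), two reads 2 h apart.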

Experiment [8] can be described thus: qHTS Assay for Modulators of Human Peripheral Myelin Protein 22 (PMP22) Expression/Activity (AID 1967; active means well fitted curve in the direction sought with a large enough effect in the signal ratio; the % refers to the signal ratio). The essentials:
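Quantitative HTS in a mouse Schwann cell line expressing dual click beetle luciferases: Pmp22 promoter (green) and control EF-alpha promoter (red). After 24h treatment, corrected green/red signal ratio gave %Activity relative to untreated cells.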

A short description of experiment [9]: qHTS Assay for Identification of Small Molecule Inducers of Hypoxia Response (AID 2120; active means well fitted curve in the direction sought with a large enough effect in the signal ratio, with a control signal flat, not every such curve was filed as active; the % refers to the signal ratio). The method in brief:
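ME-180 HRE-bla cells plated in Opti-MEM/0.5% dialyzed FBS, rested 4-5 h, then dosed with compound titrations by pin tool. After 17 h at 37 degrees C, CCF4 dye loaded 2.5 h at RT; 460/530 nm ratio gave %Activity and AC50.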

Chain of ATP-dependent DNA helicase Q1 (Homo sapiens) (P46063 whole entry, looked up): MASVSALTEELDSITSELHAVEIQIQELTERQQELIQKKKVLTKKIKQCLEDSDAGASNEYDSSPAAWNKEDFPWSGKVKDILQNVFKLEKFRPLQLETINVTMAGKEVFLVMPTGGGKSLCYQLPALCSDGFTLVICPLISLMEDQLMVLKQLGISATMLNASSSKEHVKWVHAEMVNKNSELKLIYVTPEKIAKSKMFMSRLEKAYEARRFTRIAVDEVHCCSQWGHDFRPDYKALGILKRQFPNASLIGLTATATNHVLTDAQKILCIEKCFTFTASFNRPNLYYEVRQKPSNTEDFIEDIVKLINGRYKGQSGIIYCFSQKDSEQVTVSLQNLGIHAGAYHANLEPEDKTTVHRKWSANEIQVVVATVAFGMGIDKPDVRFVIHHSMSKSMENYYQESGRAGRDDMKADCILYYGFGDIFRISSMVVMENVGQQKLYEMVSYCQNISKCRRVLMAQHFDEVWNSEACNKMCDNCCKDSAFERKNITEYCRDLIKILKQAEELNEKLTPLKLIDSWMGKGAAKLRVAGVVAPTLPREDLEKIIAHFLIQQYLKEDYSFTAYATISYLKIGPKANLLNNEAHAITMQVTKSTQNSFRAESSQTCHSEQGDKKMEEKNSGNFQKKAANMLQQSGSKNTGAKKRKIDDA

For the compound `O=C(c1ccccc1)c1ccc2n1CCC2C(=O)O` (stereo not given), the Potency entry in experiment [1], in experiment [2], in experiment [3], in experiment [4], in [5] and in [6] was “inactive” each time. In [7], the Potency result was “inactive”.
For the compound `O=C1c2c(O)cc(O)cc2OC(c2ccc(O)c(O)c2)C1O` (stereo not given), the Potency in [1] is 14.1 µM (active); in experiment [4], 12.6 µM (active); in experiment [5], 15.8 µM (active). Besides, the Potency entry in experiment [3] and in experiment [7] was “inactive” in each case.
Consider `CC1(C)NC(=O)N(c2ccc([N+](=O)[O-])c(C(F)(F)F)c2)C1=O`, for which the Potency result in [1], in experiment [2], in [3], in [5], in experiment [6] and in experiment [7] was “inactive” each time. Besides, the outcome in [8] was inactive.
For the compound `NNc1nncc2ccccc12`, the Potency entry in [1], in experiment [3], in [5], in experiment [6] and in experiment [7] was “inactive” each time.
As to `O=C(O)c1cccnc1Nc1cccc(C(F)(F)F)c1`, the Potency entry in [1], in [2], in [3], in experiment [4], in experiment [5] and in experiment [6] was “inactive” in each case. For the same compound, in [7], the Potency result is “inactive”.
Turning to `O=c1c(O)c(-c2ccc(O)cc2O)oc2cc(O)cc(O)c12`, the Potency result in experiment [1], in experiment [2], in experiment [3], in experiment [4], in experiment [5] and in [6] was “inactive” throughout. Further, in experiment [7], the Potency result is “inactive”.
Turning to `NCCCCNCCCN`, the Potency entry in experiment [1], in [2], in [3], in [4], in experiment [5] and in experiment [6] was “inactive” throughout. In addition, in experiment [7], the Potency result was “inactive”.
Take `CC1(C)C(=O)N(CCN2CCC(C(=O)c3ccc(F)cc3)CC2)c2ccccc21`: the Potency in experiment [1] is 11.2 µM (active); in [4], 6.31 µM (active); in experiment [5], 12.6 µM (active). The Potency result in [7] was “inactive”.
For the compound `C[C@@H](N)C1CCC(C(=O)Nc2ccncc2)CC1` (stereo not given in full), the Potency result in experiment [1], in experiment [2], in experiment [3], in experiment [5], in experiment [6] and in [7] was “inactive” in each case. In addition, in experiment [8], the call was inactive.
Take `O=c1cc(N2CCOCC2)oc2c(-c3ccccc3)cccc12`: the Potency entry in [1], in [2], in experiment [3], in experiment [5], in experiment [6] and in experiment [7] was “inactive” in each case.
In the case of `Nc1nc(OCc2ccccc2)c2[nH]cnc2n1`, the Potency result in experiment [1], in experiment [2], in experiment [3], in experiment [5], in experiment [6] and in experiment [7] was “inactive” throughout.
Take `COc1ccc2cc([C@H](C)C(=O)O)ccc2c1`: the Potency result in experiment [1], in [2], in [3], in experiment [4], in experiment [5] and in experiment [6] was “inactive” in each case. Besides, the Potency result in experiment [7] was “inactive”.
On to `CS(=O)(=O)OCCCCOS(C)(=O)=O`, for which the call in [9] was inactive.
As for `O=c1ccc2ccc(O)c(O)c2o1`, the Potency in experiment [4] was 15.8 µM (active); in [5] it was 12.6 µM (active). The Potency entry in [6] and in experiment [7] was “inactive” throughout.
`OC(CN1CCN(c2cccc(Cl)c2)CC1)C(c1ccccc1)c1ccccc1` (stereo not given): in [4], the Potency was 10 µM (active). The Potency result in [6] and in experiment [7] was “inactive” each time.
On to `COc1ccccc1N1CCN(CCN(C(=O)C2CCCCC2)c2ccccn2)CC1`, for which the Potency in experiment [4] is 7.94 µM (active); in experiment [5], 11.2 µM (active). Further, the Potency result in experiment [6] and in experiment [7] was “inactive” in each case.
Turning to `Cc1nc2n(c(=O)c1CCN1CCC(c3noc4cc(F)ccc34)CC1)CCCC2`, the Potency entry in experiment [6] and in [7] was “inactive” in each case.
As for `CCCCC(CC)COC(=O)C(C#N)=C(c1ccccc1)c1ccccc1` (stereo not given), the compound was classed as inactive in experiment [9].
`CCN(CC)C(=S)SSC(=S)N(CC)CC`: the Potency in experiment [1] is 2.82 µM (active). Also, the Potency entry in experiment [7] was “inactive”.
Consider `c1ccc2[nH]c(-c3cscn3)nc2c1`, for which the result in [9] was inactive.
Regarding `O=C1NC(=O)C(c2ccccc2[N+](=O)[O-])=C1Nc1ccc(O)c(Cl)c1`, the Potency result in [2], in experiment [3], in experiment [6] and in experiment [7] was “inactive” in each case. Moreover, the Potency in [4] is 17.8 µM (active).
`Cc1cccc(C#Cc2ccccc2)n1`: the Potency entry in [2], in experiment [3] and in [7] was “inactive” in each case. Moreover, the Potency in experiment [4] was 12.6 µM (active).
As to `COC(=O)[C@H](Cc1ccccc1)NC(=O)[C@@H](N)CC(=O)O` (H-Asp-Phe-OMe), the outcome in experiment [9] was inactive.
`Cc1cc(O)c2c(c1)C(=O)c1cc(O)cc(O)c1C2=O`: the Potency result in experiment [2], in experiment [3] and in experiment [7] was “inactive” each time. In [9], the result was inactive.
For `O=C(NCC1CCCCN1)c1cc(OCC(F)(F)F)ccc1OCC(F)(F)F` (stereo not given), the Potency entry in experiment [6] and in experiment [7] was “inactive” in each case.
For `Cc1c(OCC(F)(F)F)ccnc1CS(=O)c1nc2ccccc2[nH]1` (stereo not given), the Potency result in experiment [3], in [6] and in experiment [7] was “inactive” each time.
As to `COc1cc2nc(N3CCN(C(=O)C4CCCO4)CC3)nc(N)c2cc1OC` (stereo not given), the Potency result in experiment [3], in experiment [6] and in experiment [7] was “inactive” in each case. Moreover, the Potency in experiment [4] was 11.2 µM (active). Besides, the outcome in experiment [8] was inactive.
In the case of `CNC[C@H](O)c1ccc(O)c(O)c1`, the Potency in experiment [4] was 14.1 µM (active). The Potency result in [6] and in experiment [7] was “inactive” each time.
Regarding `NS(=O)(=O)c1cc(C(=O)O)c(NCc2ccco2)cc1Cl`, the compound was classed as inactive in experiment [9].
In the case of `O=C1c2ccccc2-c2n[nH]c3cccc1c23`, the results for the Potency in experiment [1] and in experiment [4] were 12.6 µM (active) and 7.94 µM (active), respectively. Besides, in experiment [7], the Potency entry was “inactive”.
Consider `Nc1ccc(S(N)(=O)=O)cc1`, for which the call in [9] was inactive.
Take `O=C(CCc1ccc(O)cc1)c1c(O)cc(O)cc1O`: the Potency result in experiment [2], in [6] and in [7] was “inactive” each time. In [4], the Potency is 14.1 µM (active).
Take `CC(=O)N1CCN(c2ccc(OC[C@H]3CO[C@](Cn4ccnc4)(c4ccc(Cl)cc4Cl)O3)cc2)CC1`: the Potency entry in experiment [7] was “inactive”.
